The values below come from PubChem BioAssay (EPA / NIEHS).

The source made the active and inactive calls. How the source made its calls: active means hit-call score of the fitted dose curve at least 0.9, where 1 is the maximum; inactive means score below 0.9.

Read-out in the test: Potassium channel subfamily K member 1 (KCNK1), KCNK1 (gene 3775)
The experiment in a line: LTEA_HepaRG_KCNK1: Life Technologies and Expression Analysis (LTEA) Assay for Potassium channel subfamily K member 1 (KCNK1) using HepaRG (AID 2283511). Particulars: mRNA level, 48 h; actives raise or lower the signal. The gist of the method: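 HepaRG, 48 h exposure, 8-pt half-log series top 100 uM, 0.5% DMSO vehicle, duplicates. Readout: KCNK1 transcript by qRT-PCR (Fluidigm array), housekeeping-normalized; bidirectional curve fit relative to DMSO baseline.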
Turning to `CC(C)CCCCCCc1ccc(O)cc1`, the call was inactive. With `N#CSCSc1nc2ccccc2s1`, the call was inactive. Regarding `CC(=O)S[C@@H]1CC2=CC(=O)CC[C@]2(C)[C@H]2CC[C@@]3(C)[C@@H](CC[C@@]34CCC(=O)O4)[C@H]12`, the call was inactive. On the same count and under the same terms, for `O=C(c1ccc(O)cc1O)c1ccc(O)cc1O` the value was “inactive”; for `CCOC(=O)COc1cc(-n2ncc(C(F)(F)F)c(C)c2=O)c(F)cc1Cl`, “inactive”. On the same count and under the same terms, for `OB(O)O` the value was “inactive”; for `CCCCOC(=O)[C@@H](C)Oc1ccc(Oc2ccc(C(F)(F)F)cn2)cc1`, “inactive”; for `CC(C)(C)[C@@H](O)[C@@H](Cc1ccc(Cl)cc1)n1cncn1`, “inactive”. Still for that read-out and setting: then `CCCN(CCC)C(=O)SCC`, with “inactive”; and `CCCCOC(=O)C(C)Oc1ccc(Oc2ccc(C(F)(F)F)cn2)cc1` (stereo not given), with “inactive”; and `O=C(O)C1(C(=O)Nc2ccc(Cl)cc2Cl)CC1`, with “inactive”. In the case of `COC(=O)c1ccc(I)cc1S(=O)(=O)NC(=O)Nc1nc(C)nc(OC)n1`, the result was inactive. Take `C=CCOC(Cn1ccnc1)c1ccc(Cl)cc1Cl` (stereo not given): the AC50 – broadly, the midpoint of the concentration-response curve, whichever way the signal moves – was 50 µM (active).

Consider `C[C@]12C[C@H](O)[C@H]3[C@@H](CCC4=CC(=O)CC[C@@]43C)[C@@H]1CC[C@@H]2C(=O)CO`, for which the compound was classed as inactive. On the same count and under the same terms, for `C#CCOC(=O)[C@@H](C)Oc1ccc(Oc2ncc(Cl)cc2F)cc1` the value was “inactive”; for `CCCCC(CC)CN1C(=O)C2C3C=CC(C3)C2C1=O` (stereo not given), “inactive”. Still for that read-out and setting: for `O=C(O)c1ccccc1` the value was “inactive”; for `CCN(CC)C(=O)c1cccc(C)c1`, “inactive”. As to `CCCN(CCC)c1c([N+](=O)[O-])cc(C(F)(F)F)c(N)c1[N+](=O)[O-]`, the result was inactive. For the compound `Cc1nn(C)c(Oc2ccccc2)c1C=NOCc1ccc(C(=O)OC(C)(C)C)cc1`, the half-maximal activity concentration (AC50) is 12.9 µM (active).
